Source: PubChem BioAssay (NCI)
This is part of a sample that, as a whole, favours compounds with a hit. Of some 79,000 tested, about 15% had one in any assay. Calls of active or inactive are those of the source. Cut-off read from the data, not from the text of the source: active = growth inhibition above about 70%; inactive = the rest.

What was measured:
[1] = NCI Yeast Anticancer Drug Screen. Data for the mlh1 strain (AID 171);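 note: 0% = growth of vehicle-treated control cultures of the same strain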; conditions: S. cerevisiae mlh1 strain growth inhibition, stronger effect = higher value
Outline: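 Steps: expose the defined-mutant yeast strain to compound; expose a parallel culture to vehicle; measure growth; express compound effect as inhibition relative to the vehicle culture.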

[2] = NCI Yeast Anticancer Drug Screen. Data for the sgs1 strain (AID 173);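 note: 0% = growth of vehicle-only control cultures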; conditions: S. cerevisiae sgs1 mutant, stronger effect = higher value
Outline: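 Treat defined-mutant yeast with compound; measure growth; calculate inhibition relative to vehicle-treated cells.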

[3] = NCI Yeast Anticancer Drug Screen. Data for the mlh1 rad18 strain (AID 175); conditions: S. cerevisiae mlh1 rad18 strain growth inhibition, stronger effect = higher value
Outline: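 Test agents were incubated with a yeast strain of defined genotype (DNA damage repair defect). Inhibition of growth was derived by comparison with vehicle-exposed cultures.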

[4] = NCI Yeast Anticancer Drug Screen. Data for the rad18 strain (AID 177); conditions: S. cerevisiae rad18 mutant growth inhibition, stronger effect = higher value
Outline: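 A genetically defined yeast mutant impaired in DNA damage repair was treated with test compounds, then its growth was measured against cultures receiving vehicle alone.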

[5] = NCI Yeast Anticancer Drug Screen. Data for the rad52 strain (AID 147);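 note: 0% = growth of vehicle-treated control cultures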; conditions: S. cerevisiae rad52 mutant growth inhibition, stronger effect = higher value
Outline: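 Screen used a yeast mutant impaired in DNA repair. After compound exposure, growth was measured. Values reflect inhibition compared with vehicle-treated cells.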

[6] = NCI Yeast Anticancer Drug Screen. Data for the wt1 strain (AID 149);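 note: 0% = growth of vehicle-treated wt1 cultures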; conditions: S. cerevisiae wt1 strain (SPY 50644) growth inhibition, stronger effect = higher value
Outline: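 Readout: yeast growth inhibition, normalised to vehicle controls, in the wt1 strain exposed to test compounds.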

[7] = NCI Yeast Anticancer Drug Screen. Data for the rad50EPP+ strain (AID 151);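 note: 0% = growth of vehicle-treated control cultures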; conditions: S. cerevisiae rad50 mutant strain, stronger effect = higher value
Outline: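 Exposing the rad50EPP+ strain to each compound, growth was compared with vehicle-only cultures to give inhibition.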

[8] = NCI Yeast Anticancer Drug Screen. Data for the rad50 strain (AID 155);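 note: 0% = growth of vehicle-only cultures of the same strain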; conditions: S. cerevisiae rad50 strain growth inhibition, stronger effect = higher value
Outline: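 Compounds were tested on a yeast strain with an engineered DNA damage repair alteration; the reported value is growth inhibition normalised to vehicle treatment.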

[9] = NCI Yeast Anticancer Drug Screen. Data for the mec2-1 strain (AID 157); conditions: S. cerevisiae mec2-1 strain, stronger effect = higher value
Outline: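 Readout is yeast growth inhibition, normalised to vehicle-treated controls, in the mec2-1 strain exposed to compound.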

[10] = NCI Yeast Anticancer Drug Screen. Data for the rad14 strain (AID 159);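 note: 0% = growth of vehicle-treated control cultures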; conditions: S. cerevisiae rad14 strain growth inhibition, stronger effect = higher value
Outline: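 Compound-treated yeast with a defined DNA-repair lesion; growth inhibition normalised to vehicle-treated cultures.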

[11] = NCI Yeast Anticancer Drug Screen. Data for the sgs1 mgt1 strain (AID 161);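 note: 0% = growth of cultures given vehicle only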; conditions: S. cerevisiae sgs1 mgt1 strain, stronger effect = higher value
Outline: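 Compounds are added to genetically altered yeast, and growth is compared with cultures given vehicle alone to give percent inhibition.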

[12] = NCI Yeast Anticancer Drug Screen. Data for the CLN2oe strain (AID 163);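 note: 0% = growth of vehicle-only control cultures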; conditions: S. cerevisiae CLN2oe strain, stronger effect = higher value
Outline: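 Values reflect how much compound exposure reduced yeast growth, referenced to vehicle-exposed cells. Assay organism is a strain with a defined genetic change affecting cell-cycle control.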

[13] = NCI Yeast Anticancer Drug Screen. Data for the cln2 rad14 strain (AID 165);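 note: 0% = growth equal to vehicle treated cultures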; conditions: S. cerevisiae cln2 rad14 strain, stronger effect = higher value
Outline: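 Relative to vehicle controls, growth inhibition of compound-treated cln2 rad14 yeast was recorded.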

[14] = NCI Yeast Anticancer Drug Screen. Data for the bub3 strain (AID 167); conditions: S. cerevisiae bub3 mutant strain, stronger effect = higher value
Outline: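 Growth of a checkpoint-deficient yeast mutant is measured after compound exposure. Values represent inhibition relative to vehicle.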

[15] = NCI Yeast Anticancer Drug Screen. Data for the wt2 strain (AID 169);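 note: 0% = growth of vehicle-treated yeast cultures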; conditions: S. cerevisiae wt2 strain growth inhibition, stronger effect = higher value
Outline: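 Values express reduction in yeast growth under compound treatment, referenced to vehicle-treated cells.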

[16] = at 5.0 µM (retest, dose inferred, filed as 0.5)
[17] = at 50.0 µM (retest, dose inferred, filed as 5.0)

Measured: growth inhibition

Clc1nc(C(Cl)Cl)nc2sc3c(c12)CCCC3
active: [2]; at 100.0 µM 78% | [3]; [17] 74% | [3]; at 50.0 µM 96.3%
inactive: [1]; at 1.2 µM 4% | [1]; at 3.7 µM 4% | [1]; at 11.0 µM 7% | [1]; at 33.0 µM 29% | [1]; at 100.0 µM 51% | [2]; at 1.2 µM 7% | [2]; at 3.7 µM 7% | [2]; at 11.0 µM 10% | [2]; at 33.0 µM 51% | [3]; [16] -1% | [4]; at 1.2 µM 12% | [4]; at 3.7 µM 13% | [4]; at 11.0 µM 21% | [4]; at 33.0 µM 35% | [4]; at 100.0 µM 58%

Clc1cc(Cc2ccc(N=C/C=C/c3ccccc3)c(Cl)c2)ccc1N=C/C=C\c1ccccc1
inactive: [5]; at 1.2 µM 11% | [5]; at 3.7 µM -1% | [5]; at 11.0 µM 4% | [5]; at 33.0 µM 9% | [5]; at 100.0 µM 30% | [6]; at 1.2 µM -5% | [6]; at 3.7 µM -4% | [6]; at 11.0 µM -5% | [6]; at 33.0 µM 1% | [6]; at 100.0 µM 14% | [7]; at 1.2 µM 18% | [7]; at 3.7 µM -4% | [7]; at 11.0 µM 15% | [7]; at 33.0 µM 15% | [7]; at 100.0 µM 21% | [8]; at 1.2 µM 13% | [8]; at 3.7 µM 3% | [8]; at 11.0 µM 8% | [8]; at 33.0 µM 5% | [8]; at 100.0 µM 32% | [9]; at 1.2 µM 17% | [9]; at 3.7 µM 20% | [9]; at 11.0 µM 9% | [9]; at 33.0 µM -11% | [9]; at 50.0 µM 33.1% | [9]; at 100.0 µM 19% | [10]; at 1.2 µM -8% | [10]; at 3.7 µM -20% | [10]; at 11.0 µM -14% | [10]; at 33.0 µM -19% | [10]; at 100.0 µM 19% | [11]; [16] -23% | [11]; at 50.0 µM 62.7% | [12]; at 1.2 µM -3% | [12]; at 3.7 µM -18% | [12]; at 11.0 µM -20% | [12]; at 33.0 µM -31% | [12]; at 100.0 µM 3% | [13]; [16] 14% | [13]; at 50.0 µM 58.8% | [14]; at 1.2 µM -12% | [14]; at 3.7 µM 1% | [14]; [16] 30% | [14]; at 11.0 µM -9% | [14]; at 33.0 µM -9% | [14]; at 50.0 µM 54.1% | [14]; at 100.0 µM -7% | [15]; at 1.2 µM -11% | [15]; at 3.7 µM -17% | [15]; at 11.0 µM -8% | [15]; at 33.0 µM 4% | [15]; at 100.0 µM 26% | [1]; at 1.2 µM -16% | [1]; at 3.7 µM -9% | [1]; at 11.0 µM -17% | [1]; at 33.0 µM -10% | [1]; at 100.0 µM 12% | [2]; at 1.2 µM 12% | [2]; at 3.7 µM 7% | [2]; at 11.0 µM 8% | [2]; at 33.0 µM 8% | [2]; at 100.0 µM 41% | [3]; at 50.0 µM 64.7% | [4]; at 1.2 µM 1% | [4]; at 3.7 µM -11% | [4]; at 11.0 µM -20% | [4]; at 33.0 µM -25% | [4]; at 100.0 µM 24%
active: [8]; [16] 100% | [8]; [17] 100% | [8]; at 50.0 µM 71.3% | [9]; [16] 100% | [9]; [17] 99% | [11]; [17] 88% | [13]; [17] 74% | [14]; [17] 86% | [3]; [16] 100% | [3]; [17] 100%

CCN(CC)CC(O)C1CCC(c2ccccc2)CC1 (centres undefined)
active: [5]; at 100.0 µM 78% | [8]; [17] 78% | [8]; at 50.0 µM 84.8% | [8]; at 100.0 µM 83% | [9]; [17] 76% | [9]; at 100.0 µM 79% | [10]; at 33.0 µM 89% | [10]; at 100.0 µM 98% | [11]; [17] 95% | [11]; at 50.0 µM 92.7% | [12]; at 100.0 µM 80% | [13]; [17] 70% | [14]; [17] 87% | [14]; at 50.0 µM 83% | [14]; at 100.0 µM 84% | [15]; at 100.0 µM 83% | [1]; at 100.0 µM 91% | [2]; at 33.0 µM 72% | [2]; at 100.0 µM 93% | [3]; [17] 86% | [4]; at 100.0 µM 78%
inactive: [5]; at 1.2 µM 2% | [5]; at 3.7 µM 11% | [5]; at 11.0 µM 22% | [5]; at 33.0 µM 52% | [6]; at 1.2 µM 1% | [6]; at 3.7 µM 10% | [6]; at 11.0 µM 5% | [6]; at 33.0 µM 13% | [6]; at 100.0 µM 40% | [7]; at 1.2 µM 4% | [7]; at 3.7 µM 6% | [7]; at 11.0 µM 15% | [7]; at 33.0 µM 23% | [7]; at 100.0 µM 68% | [8]; at 1.2 µM 5% | [8]; at 3.7 µM 12% | [8]; [16] 13% | [8]; at 11.0 µM 22% | [8]; at 33.0 µM 61% | [9]; at 1.2 µM 3% | [9]; at 3.7 µM 12% | [9]; [16] 11% | [9]; at 11.0 µM 16% | [9]; at 33.0 µM 42% | [9]; at 50.0 µM 36% | [10]; at 1.2 µM 13% | [10]; at 3.7 µM 34% | [10]; at 11.0 µM 41% | [11]; [16] 31% | [12]; at 1.2 µM 6% | [12]; at 3.7 µM 10% | [12]; at 11.0 µM 41% | [12]; at 33.0 µM 55% | [13]; [16] 28% | [13]; at 50.0 µM 65.3% | [14]; at 1.2 µM 1% | [14]; at 3.7 µM 8% | [14]; [16] 27% | [14]; at 11.0 µM 30% | [14]; at 33.0 µM 64% | [15]; at 1.2 µM 3% | [15]; at 3.7 µM 9% | [15]; at 11.0 µM 16% | [15]; at 33.0 µM 45% | [1]; at 1.2 µM 3% | [1]; at 3.7 µM 10% | [1]; at 11.0 µM 24% | [1]; at 33.0 µM 62% | [2]; at 1.2 µM 3% | [2]; at 3.7 µM 16% | [2]; at 11.0 µM 32% | [3]; [16] 36% | [3]; at 50.0 µM 68.9% | [4]; at 1.2 µM 7% | [4]; at 3.7 µM 12% | [4]; at 11.0 µM 13% | [4]; at 33.0 µM 32%
